Screening results (PubChem BioAssay)
Rows were chosen to be rich in hits. Some 12% of all compounds tested hit in one or more screens of this group.
Pf growth 96h: inhibits malaria parasite growth, 96 h | Potency, µM (series often up to 28.7 µM), usual class: inhibitors | 320,000 tested, 6.9% active | AID 504834 | P. falciparum luciferase reporter growth, 96 h
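Delayed-death screen, second-generation endpoint: infected erythrocytes, 2% hematocrit, 0.05% parasitemia final; 96 hours at 37 C, 5% CO2; luciferase detection reagent; luminescence decrease equals reduced growth.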
SARS PLP yeast: blocks SARS-CoV papain-like protease in a yeast assay; S. cerevisiae expressing SARS-CoV PLpro, growth rescue; Potency, µM (top dose mostly 32.9 µM), most hits filed as activators; 330,000 tested, 0.19% active; AID 485353; calls by dose curve; also: nearly all actives have a fitted effect of over 55% in size
Sm TGR block: blocks Schistosoma mansoni thioredoxin glutathione reductase | 360,000 tested, 3% active | AID 485364 | Q962Y6 | purified TGR, DTNB reduction, TNB absorbance 405 nm | Potency, µM (top dose mostly 114 µM), usual class: inhibitors; also: nearly all actives have a fitted effect of over 60% in size
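TGR 20 nM + NADPH 100 uM (dispensed conc.), cpd preinc 15 min RT; start with NADPH (500 uM addition) then DTNB (15 mM addition). Kinetic TNB absorbance, 405 nm filter. Four-parameter Hill fit across titration.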
Pf growth 48h: P. falciparum growth inhibition at 48 hours (one generation) | P. falciparum luciferase growth in erythrocytes, 48 h | Potency, µM (titrated, usually from 28.7 µM), actives largely listed as inhibitors | 310,000 tested, 5.9% active
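In quantitative HTS format, infected erythrocytes bearing luciferase-reporter parasites were treated for a single generation at 37 C. Luminescence after adding detection reagent served as the growth measure.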
A number is an active result; 0 = inactive; ? = inconclusive; - = no result shown; [ ] = dose if it differs, or a comment. Unless noted, calls follow the shape of the dose curve; as a rule, active = well fitted curve in the direction sought with a large enough effect; inconclusive = small, poorly fitted or top-dose-only effect, or another doubt; inactive = no such curve, though single readings can be large; an effect the other way counts as inactive or inconclusive.

SMILES	Pf growth 96h	SARS PLP yeast	Sm TGR block	Pf growth 48h
CC(=O)NC(C(=O)N1CCC(c2nc3ccccc3s2)CC1)C(C)C (stereo unspecified)	0	0	0	0
Cc1ccc2c(Cl)cc(Cl)c(OCC(=O)Nc3cccc(S(=O)(=O)N(C)C)c3)c2n1	0	0	0	0
C=CCn1c(C)cc(C(=O)CSc2nnc(NC(C)C)s2)c1C	4.7µM	0	0	?
NC(N)=Nc1nc2ccc([N+](=O)[O-])cc2[nH]1	4.15µM	0	0	8.28µM
CN(C)CCN(C)Cc1c2ccccc2c(CN(C)CCN(C)C)c2ccccc12	1.7µM	0	0	6.6µM
CCCN1CCC(NC(=O)CC2C(=O)NCCN2Cc2cccc(OC)c2)CC1 (stereo unspecified)	?	0	0	0
O=C(NCCc1ccccc1)C(=O)NCC(c1cccnc1)N1CCN(c2ccccc2)CC1 (stereo unspecified)	-	-	0	-
O=C(/C=C/c1ccc(S(=O)(=O)N2CCOCC2)cc1)NCCc1ccc(C(F)(F)F)cc1	6.6µM	0	0	12µM
COc1ccc(-c2cc(C(F)(F)F)nc(N3CCCCC3)n2)cc1OC	0	0	0	3.29µM
Brc1ccccc1CNCCc1ccc2c(c1)OCO2	11.7µM	0	?	0
Cc1cccc(NC(=O)c2ccc(Cl)c(S(=O)(=O)N3CCCC3)c2)n1	7.38µM	0	0	?
Cc1ccc(Cl)cc1Nc1nc(-c2sc(NC(=O)c3ccccc3)nc2C)cs1	2.6µM	0	0	2.1µM
CCCCNc1nc(Nc2ccc(C)c(Cl)c2)c2cnn(C)c2n1	0	0	0	?
Cc1ccc(C[C@H](C(=O)O)N2C(=O)c3ccc(C(=O)O)cc3C2=O)c(C)c1	0	0	0	?
CCN(CC)CCC[C@H](C)Nc1ccnc2cc(Cl)ccc12	0.043µM	-	-	0.048µM
CC1=C(CC(=O)O)c2cc(F)ccc2/C1=C/c1ccc(S(C)=O)cc1 (stereo unspecified)	0	0	20µM	0
COc1cc2nc(Nc3ccc(C)c(C)c3)nc(N)c2cc1OC	0	0	0	0.522µM
O=C1C(Cl)=C(N2CCOCC2)C(=O)N1c1ccccc1F	0	0	40µM	0
O=C(OCc1cc(=O)n2c3c(sc2n1)CCCC3)c1cccc(NC(=O)c2ccccc2F)c1	-	-	0	-
CCCCN1CCc2c(c3ccccc3n2Cc2ccccc2)C1	6.6µM	0	0	10µM
CCOC(=O)CSc1nc2cc(C(=O)NCc3ccco3)ccc2c(=O)n1C1CCCCC1	0	0	0	5.9µM
C/C(=N\Nc1nc2ccccc2[nH]1)c1ccc(N2CCOCC2)cc1	1.7µM	0	0	4.1µM
CC(C)(C)OC(=O)N1CCN(C(=O)c2nc[nH]c2C(=O)N2CCN(C(=O)OC(C)(C)C)CC2)CC1	0	0	0	0
Cc1cc(C)n(CCC(=O)N/N=C/c2c(O)ccc3ccccc23)n1	?	0	0	6.6µM
CC[C@@H](C)[C@@H](C(=O)N1CCN(C(=O)OC(C)(C)C)CC1)n1cc(CCCN=C(NC(=O)OC(C)(C)C)NC(=O)OC(C)(C)C)nn1	?	0	0	?
SMILES	Pf growth 96h	SARS PLP yeast	Sm TGR block	Pf growth 48h
COC(=O)C1=C(N)N(c2ccc(F)cc2)C2=C(C(=O)CCC2)C1c1ccc2c(c1)OCO2 (stereo unspecified)	0	0	0	10µM
Brc1ccc(OCCCCN2CCCCC2)cc1	5.22µM	0	0	0
Cc1nn(-c2ccccc2)c(Cl)c1C(=O)NCc1ccccc1F	?	0	0	?
Cc1cc(C)cc(NC(=S)Nc2cccc3cnccc23)c1	?	0	?	2.08µM
COc1ccc(-c2oc3ncnc(NCCN4CCOCC4)c3c2-c2ccc(OC)cc2)cc1	?	0	0[11.4 µM]	-
CCc1ccccc1Nc1ncnc2c1cnn2-c1ccc(Cl)cc1	-	-	0	-
CCC1=C(OC(=O)N(CC)CC)N2C(=O)OC(=NCCc3c[nH]c4ccccc34)[C@]2(C)[C@H]2C1=CC[C@H]1C(=O)NC(=O)[C@H]12	?	0	0	12µM
Cc1cccc(NS(=O)(=O)c2cc(OCC(N)=O)c(C)cc2Cl)c1	0	?	0	0
COc1ccccc1OCCNC(=O)CN1C(=O)NC2(CCCC2)C1=O	0	0	0	?
Cc1cc(Cl)ccc1OCC(=O)NNC(=O)CCOc1ccccc1	0	0	0	0
COC(=O)c1nn(-c2nc(-c3ccc(OC)c(OC)c3)cc(C(F)(F)F)n2)cc1[N+](=O)[O-]	16.5µM	0	0	0
CCOCN(C(=O)Cn1cnc2ccccc21)c1c(C)cccc1CC	0	0	0	?
COc1cccc(NC(=O)c2sc3nc(C)c(C(=O)Nc4ccc(C)cc4C)c(-c4cccs4)c3c2N)c1	-	-	0	-
O=C(CCc1nnc(Cc2ccc(-c3ccccc3)cc2)o1)N1CCCC1	9.3µM	0	0	?
COc1ccc(CN(C)C(=O)/C=C/c2ccc(S(=O)(=O)N3CCCCCC3)cc2)cc1	13µM	0	0	9.3µM
CCn1c(=O)c2cc(C(=O)NCCc3cc(OC)ccc3OC)sc2c2ccccc21	-	-	0	-
CCC(=O)N1CCN(c2ccc(NC(=O)c3cccs3)cc2)CC1	13.1µM	0	0	0
COC(=O)C1=C(c2ccc(F)cc2F)C[C@@H]2CC[C@H]1N2C(=O)N1CCC(O)(c2ccc(Cl)cc2)CC1	?	0	0	9.28µM
Cn1cnc(C(=O)N2CCN(C(=O)OC(C)(C)C)CC2)c1C(=O)N1CCN(C(=O)OC(C)(C)C)CC1	0	0	22.4µM	0
O=C(Nc1ccccc1Br)C(Cc1ccccc1)NS(=O)(=O)c1cccc2nsnc12 (stereo unspecified)	-	-	0	-
CCn1c(O)c(N=NC(=O)CNC(=O)c2ccco2)c2ccccc21	0	0	0	0
CCc1cccc2c(C(=O)CCl)c[nH]c12	?	12.6µM	7.94µM	0
O=C(CSc1nnc(-c2ccccc2Cl)o1)N1CCCc2ccccc21	-	-	0	-
COc1ccc(C(c2nnnn2Cc2ccc(F)cc2)N2CCN(c3ccccc3)CC2)cc1 (stereo unspecified)	?	0	0	11.7µM
S=C(Nc1ccccc1)N1CCOCCOCCN(C(=S)Nc2ccccc2)CCOCCOCC1	?	0	0	?
O=C(NCCN1CCOCC1)c1ccc2c(c1)N(Cc1ccc(F)cc1)C(=O)c1ccccc1S2(=O)=O	?	0	0	?
CCCCCCCCCC(=O)NNC(=O)c1c(O)c2ccccc2n(CC)c1=O	0	0	0	0
N#Cc1cnc(NCc2ccc(Cl)cc2Cl)nc1	0	0	0	0[0.00184 µM]
CS(=O)(=O)c1ccc(C(=O)NCCN2C(=O)S/C(=C\c3cccnc3)C2=O)cc1[N+](=O)[O-]	?	0	8.91µM	5.22µM
COc1ccc(/C=N/Nc2nc(-c3cccc(S(=O)(=O)N4CCCC4)c3)cs2)c(OC)c1	?	0	0	13.1µM
